This test deals with Genome polyprotein (Dengue virus type 2 (strain 16681-PDK53)) (UniProt P29991). Put plainly: flavivirus cap methylation enzyme inhibition – biochemical, confirmation dose response, primary screen (AID 588689). To be noted: Dengue-2 NS5 methyltransferase capping enzyme assay, at 25 µM, stronger effect = higher value.
[1] abbreviates: measured here: pilot screen replicate inhibition.

Among all 340,000 compounds or so, about 1,000 (0.29%) were called active. Rule as the data show it: inconclusive = inhibition above about 29% without an active follow-up result; inactive = below that. Not all results are given here. Entries with a potency or affinity are not part of this list.

`O=Cc1c(Cl)cccc1Cl`: the inhibition was 0% (inactive).

For `C=CCOC(=O)C(=O)/C=C/c1csc2ccccc12`, the inhibition is 23.7% (inactive).

On to `O=C1Nc2ccccc2/C1=C/c1ccccc1Cl`, for which the inhibition was -2.65% (inactive).

For `O=C1NC(=O)/C(=C/c2ccccc2Cl)N1`, the inhibition was -5.96% (inactive).

`O=C1NC(=S)NC1=Cc1ccc(Cl)cc1Cl`: the inhibition is -0.78% (inactive).

Turning to `O=C1NC(=S)NC(=O)C1=Cc1ccccc1C(=O)O`, the inhibition is 1.94% (inactive).

Regarding `C/C=C/C=C\C(=O)Nc1cccc(C2=NOC3(C2)C[C@H](C(N)=O)N(C(=O)/C=C/C)C3)c1` (some centres undefined), the inhibition was -9.17% (inactive).

As to `CCOC(=O)c1c(S(=O)(=O)N(C)C2CCCCC2)c(C)n(C)c1C`, the inhibition was -7.99% (inactive).

As for `CC(C)(CNC(=O)c1cc(Cl)c(O)c(Cl)c1)N1CCCCC1`, the inhibition was 3.57% (inactive).

Regarding `CCC1=NN2C(=N)/C(=C\c3ccc(OCCOc4ccc(NC(C)=O)cc4)c(OC)c3)C(=O)N=C2S1`, the inhibition is 4.57% (inactive).

Take `CCC1=NN2C(=N)/C(=C/c3ccc(OS(=O)(=O)c4ccccc4)c(OC)c3)C(=O)N=C2S1`: the inhibition is 4.04% (inactive).

In the case of `N=C1/C(=C\c2ccc(OC(=O)c3ccccc3)cc2)C(=O)N=C2SC(N3CCOCC3)=NN12`, the inhibition was 3.46% (inactive).

Take `N=C1/C(=C\c2ccc(OC(=O)c3ccccc3Cl)cc2)C(=O)N=C2SC(N3CCOCC3)=NN12`: the inhibition was 34.8% (inactive).

Regarding `N=C1/C(=C\c2ccc(OC(=O)c3ccc(F)cc3)cc2)C(=O)N=C2SC(N3CCCC3)=NN12`, the inhibition is -2.77% (inactive).

Take `Cc1ccc(C(=O)Oc2ccc(/C=C3\C(=N)N4N=C(N5CCOCC5)SC4=NC3=O)cc2)cc1`: the inhibition was 9.04% (inactive).

Turning to `COCCN(CCOC)S(=O)(=O)c1ccc(C(=O)NCCCN2CCOCC2)cc1`, the inhibition is -2.15% (inactive).

Turning to `O=C(c1ccco1)N1CCN(C(=S)Nc2ccccc2Cl)CC1`, the inhibition is 1.93% (inactive).

With `Cc1cc2n(n1)C(c1ccsc1)Nc1ccccc1-2` (centres undefined), the inhibition is -9.35% (inactive).

As for `C/C(=C\COc1cc(=O)[nH]c2ccccc12)CCC(O)C(C)(C)O` (centres undefined), the inhibition was -11.2% (inactive).

For the compound `Cc1nc2ccccc2n1CC(=O)NC(C)C1CC2CCC1C2` (centres undefined), the inhibition is -6.66% (inactive).

On to `C=CCn1c(SCc2ccc(F)cc2)nc2c1c(=O)[nH]c(=O)n2C`, for which the inhibition is -3.48% (inactive).

On to `Cc1nn(CC(=O)Nc2cccnc2)c(C)c1[N+](=O)[O-]`, for which the inhibition was -9.49% (inactive).

`C/C(=N/NC(=O)Cc1ccccc1)c1ccc(C)s1`: the inhibition was 5.19% (inactive).

Turning to `O=C1ON=C(c2ccccc2)/C1=C/c1ccc(O)cc1`, the inhibition is 42% (inactive). Further, the inhibition under setting [1] amounted to 20.8%.

`O=C1ON=C(c2ccccc2)/C1=C/c1ccc(O)c(O)c1`: the inhibition was 28.7% (inactive).

In the case of `Cc1ccc(C2=NOC(=O)/C2=C\c2ccccc2)cc1`, the inhibition was 27.9% (inactive).

In the case of `O=C1ON=C(c2ccccc2)/C1=C/c1ccccc1`, the inhibition was 27% (inactive). Besides, the inhibition under setting [1] is 8.25%.

With `O=c1[nH]c2cc(Cl)cc(Cl)c2[nH]c1=O`, the inhibition is -3.92% (inactive).

`CSc1nc(N(C)C)nc(N(C#N)CCOC(C)=O)n1`: the inhibition was 0.74% (inactive).

In the case of `COc1ccc(NS(=O)(=O)c2cc(NC(=O)[C@@H](NC(=O)c3ccccc3)C(C)C)ccc2C)cc1`, the inhibition was -3.89% (inactive).

For `O=C(O)CCc1c(C(=O)O)[nH]c2ccccc12`, the inhibition was -0.56% (inactive).

Turning to `COc1cc(C(NC(C)=O)NC(C)=O)ccc1OCc1ccccc1`, the inhibition was -12.5% (inactive).

For `COc1cc(CC(=O)O)ccc1OCc1ccccc1`, the inhibition was -5.48% (inactive).

For the compound `CC(=O)Nc1c(C(=O)O)[nH]c2ccccc12`, the inhibition is -4.8% (inactive).

As for `Cc1[nH]c2ccccc2c1SCC(=O)O`, the inhibition is -8.76% (inactive).

On to `C=CCOc1ccc(C(c2c(C)n(C)n(-c3ccccc3)c2=O)c2c(C)n(C)n(-c3ccccc3)c2=O)cc1`, for which the inhibition is -3.27% (inactive).

Take `COc1ccc(CN=Cc2c(C(=O)O)[nH]c3ccccc23)cc1`: the inhibition was -3.12% (inactive).

As for `O=C(O)c1[nH]c2ccccc2c1-c1ccccc1`, the inhibition is -4.76% (inactive).

Regarding `COc1ccc2sc(N(CCCN(C)C)C(=O)c3ccc(C(=O)c4ccccc4)cc3)nc2c1`, the inhibition was 0% (inactive).

On to `CN(Cc1ccccc1F)C(=O)C1CCCN(C(=O)c2ccc(Cl)cc2)C1` (centres undefined), for which the inhibition was 3.62% (inactive).

On to `COc1ccc(NS(=O)(=O)c2ccc3c(c2)N(C(C)=O)CCS3)cc1`, for which the inhibition was -7.87% (inactive).

`CCOc1nc(C)ccc1-c1noc(C)n1`: the inhibition is 0% (inactive).

On to `COCc1c(Br)c(C)nc(OCC(=O)O)c1C#N`, for which the inhibition is 0.8% (inactive).

`CCCCN(C(=O)CCC(=O)Nc1cc(C)on1)C(C(=O)NC1CCCC1)c1ccc(F)cc1` (centres undefined): the inhibition was -14.2% (inactive).

With `N#Cc1cc2c(nc1SCc1cccc(Cl)c1)CCCCC2`, the inhibition was 4.4% (inactive).

Take `Cc1ccc(C(=O)OCC(=O)N2CCC(C)CC2)cc1S(=O)(=O)N1CCCCC1`: the inhibition is -4.55% (inactive).

On to `CCCCSC1=N/C(=C/c2ccsc2)C(=O)N1c1ccccc1`, for which the inhibition is -1.97% (inactive).

`Fc1cccc(COc2ccccc2C(=S)N2CCCC2)c1`: the inhibition is -5.22% (inactive).

As for `Cc1[nH]c2ccccc2c1C(C[N+](=O)[O-])c1cccc(O)c1` (centres undefined), the inhibition is -3.77% (inactive).

`CCS(=O)(=O)Nc1c(C(=O)O)[nH]c2ccccc12`: the inhibition was -0.33% (inactive).

Take `C#CCOCCOCCOCCNc1nc(N2CCN(C(=O)[C@H](CO)n3cc([C@@H](N)C(C)C)nn3)CC2)nc(N2CCN(C(=O)[C@H](CCCCN)n3cc([C@@H](N)[C@H](C)CC)nn3)CC2)n1`: the inhibition was 0% (inactive).

Regarding `Cc1ccc(/C=N/NC(=O)c2ccncc2)cc1`, the inhibition was -7.15% (inactive).

On to `Cc1ccsc1/C=N/NC(=O)c1ccncc1`, for which the inhibition was -0.74% (inactive).

For `Cn1c(=O)c(/C(N)=N/OC(=O)c2ccccc2)cn(-c2ccccc2)c1=O`, the inhibition is 0% (inactive).

Regarding `Cc1nc2nc(C)c(NS(=O)(=O)c3ccc(C4CCCCC4)cc3)c(=O)n2[nH]1`, the inhibition was -5.01% (inactive).

For `CCc1nc2nc(C)c(NS(=O)(=O)c3ccc(C4CCCCC4)cc3)c(=O)n2[nH]1`, the inhibition was 7.51% (inactive).

Turning to `Cc1cc(Br)ccc1NC(=O)c1ccc(-n2cncn2)c([N+](=O)[O-])c1`, the inhibition is 5.79% (inactive).

Take `O=C(CCCCCNc1nc(=S)[nH]c2ccccc12)NCCC1=CCCCC1`: the inhibition was -4.45% (inactive).

For `CCCCn1c(N)c(N(CC(C)C)C(=O)C2CCCO2)c(=O)[nH]c1=O` (centres undefined), the inhibition was -0.74% (inactive).

Consider `COc1cc2c(cc1OC)C1c3ccc(OC)c(OC)c3OCC1(O)C2` (centres undefined), for which the inhibition is 3.23% (inactive).

With `CCOc1ccc(NC(=O)CN(C)C(=O)c2ccncc2)cc1OCC`, the inhibition was 4.54% (inactive).

For the compound `O=C(CCOc1ccccc1)N1CCCC(Nc2ccccc2)C1` (centres undefined), the inhibition is -3.45% (inactive).

Turning to `COc1cccc(CNC(=O)[C@H](C)NC(=O)C2CCN(S(=O)(=O)c3ccccc3)CC2)c1`, the inhibition was -6.35% (inactive).

As for `CC12CCC(=O)N1C(C(=O)Nc1nccs1)CS2` (centres undefined), the inhibition was -5.93% (inactive).

Turning to `Cc1nc(SCC(=O)O)c2oc3ccccc3c2n1`, the inhibition is -1.65% (inactive).

For the compound `O=C(O)CSc1nc(-c2ccccc2)nc2c1oc1ccccc12`, the inhibition was 5.73% (inactive).

Regarding `CC(C)(C)c1ccc(C(=O)Nc2c3c(nn2C(C)(C)C)CS(=O)(=O)C3)cc1`, the inhibition was -9.75% (inactive).

For `CCCOC(=O)CSC1=C(C#N)C(c2ccccc2OC)C(C#N)C(=O)N1` (centres undefined), the inhibition was -15.9% (inactive).

In the case of `CNC(=O)CC1C(=O)N(C)C(=S)N1NC(=O)c1ccccc1` (centres undefined), the inhibition was 2.33% (inactive).

For `COc1cc(C)ccc1OCCOc1ccccc1Cl`, the inhibition is -4.77% (inactive).

Regarding `COc1cc(CO)cc(Br)c1OCC(=O)O`, the inhibition was -12.1% (inactive).

For `CCc1ccc(N=C2NC(=O)/C(=C/c3ccc(OCC(=O)O)c(OC)c3)S2)cc1`, the inhibition was -3.47% (inactive).

In the case of `Cc1ccc(S(=O)(=O)NCCC(=O)Nc2nccs2)cc1`, the inhibition is -0.76% (inactive).

`Cc1cccc(N(CC(=O)Nc2ccccc2-c2ccccc2)S(=O)(=O)c2ccccc2)c1C`: the inhibition is 1.45% (inactive).

As to `CC(C)(C)c1csc(CS(=O)(=O)c2ccccn2)n1`, the inhibition was -4.67% (inactive).

Take `Cc1ccc(NC(=O)c2ccc(S(=O)(=O)Nc3c(C)n(C)n(-c4ccccc4)c3=O)cc2)nc1`: the inhibition was -5.09% (inactive).

On to `Cc1cccc(NC(=O)CSc2nnc(-c3ccco3)o2)c1C`, for which the inhibition is 3.22% (inactive).

With `O=C(CSc1nnc(-c2ccco2)c(-c2ccco2)n1)c1ccccc1`, the inhibition is 29.5% (inactive).

Turning to `Cc1ccccc1NC(=O)CSc1n[nH]c(-c2ccco2)n1`, the inhibition is 0.76% (inactive).

Regarding `CSc1nnc(-c2ccccc2)c(-c2ccccc2)n1`, the inhibition is -5.41% (inactive).

Take `Cc1ccc(NC(=O)CSc2nnc(-c3ccco3)c(-c3ccco3)n2)cc1`: the inhibition was 14.3% (inactive).

On to `Cc1cccc(NC(=O)CSc2nnc(-c3ccco3)c(-c3ccco3)n2)c1`, for which the inhibition is 25.8% (inactive).

Turning to `COc1cccc(NC(=O)c2ccc3c(O)c(S(=O)(=O)c4ccccc4)c(=O)[nH]c3c2)c1`, the inhibition was 4.09% (inactive).

In the case of `CCCCn1c(N)c(N(CC(C)C)C(=O)CC2CCCCC2)c(=O)[nH]c1=O`, the inhibition is -11.5% (inactive).

As to `C[C@@H]1CC2[C@@H]3CC[C@H]4CC(=O)CC[C@]4(C)C3=CC[C@]2(C)[C@@]1(O)C(=O)CO` (some centres undefined), the inhibition is -1.96% (inactive).

In the case of `CC1=C(C(=O)Nc2cccc(C(=O)NC(C)c3ccccc3)c2)SCCO1` (centres undefined), the inhibition is -4.13% (inactive).

As for `CCOc1cc(C(=O)O)cc(Cl)c1OCC#N`, the inhibition was -2.72% (inactive).

In the case of `CCOc1cc(C=O)cc(Cl)c1OCC(N)=O`, the inhibition was -2.73% (inactive).

Regarding `O=c1[nH]c2ccc(S(=O)(=O)N3CCN(Cc4ccccc4)CC3)cc2[nH]c1=O`, the inhibition was -2.74% (inactive).

For the compound `CC(=O)Nc1ccc(-c2csc(NC(=O)C3CCN(S(=O)(=O)c4cccs4)CC3)n2)cc1`, the inhibition was -5.78% (inactive).

In the case of `Cc1ccc(N2C(=O)c3ccccc3C2=O)cc1C`, the inhibition is -5.39% (inactive).

In the case of `Cc1ccc(N2C(=O)c3ccc(C(=O)O)cc3C2=O)cc1C`, the inhibition is 9.14% (inactive).

Source of the values: PubChem BioAssay AID588689 (Southern Research Specialized Biocontainment Screening …, 2011).
